# Assay results: PubChem BioAssay (NCI)
# The panel holds about 79,000 compounds, 15% with a hit somewhere; the sample as a whole holds those more often. Values without a mark were called inactive. Activity calls are given as the source filed them. Cut-off read from the data, not from the text of the source: active = growth inhibition above about 70%; inactive = the rest.
# How the values were obtained:
# [1] = NCI Yeast Anticancer Drug Screen. Data for the rad50 strain (AID 155);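 note: 0% = growth of vehicle-only cultures of the same strain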; settings: S. cerevisiae rad50 strain growth inhibition; at 50.0 µM; active compounds read high
# In short: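 Compounds were tested on a yeast strain with an engineered DNA damage repair alteration; the reported value is growth inhibition normalised to vehicle treatment.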
# [2] = NCI Yeast Anticancer Drug Screen. Data for the mec2-1 strain (AID 157); settings: S. cerevisiae mec2-1 strain, at 50.0 µM, active compounds read high
# In short: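 Yeast mec2-1 mutant treated with compound. Readout: growth inhibition vs vehicle controls.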
# [3] = NCI Yeast Anticancer Drug Screen. Data for the sgs1 mgt1 strain (AID 161);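 note: 0% = growth of cultures given vehicle only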; settings: S. cerevisiae sgs1 mgt1 strain, at 50.0 µM, active compounds read high
# In short: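 Read-out: growth inhibition vs vehicle controls. Cells: mutant yeast strain deficient in DNA damage repair.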
# [4] = NCI Yeast Anticancer Drug Screen. Data for the cln2 rad14 strain (AID 165);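 note: 0% = growth equal to vehicle treated cultures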; settings: S. cerevisiae cln2 rad14 strain, at 50.0 µM, active compounds read high
# In short: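 cln2 rad14 yeast strain; compound exposure; growth inhibition read vs vehicle controls.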
# [5] = NCI Yeast Anticancer Drug Screen. Data for the bub3 strain (AID 167); settings: S. cerevisiae bub3 mutant strain, at 50.0 µM, active compounds read high
# In short: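 Growth of a checkpoint-deficient yeast mutant is measured after compound exposure. Values represent inhibition relative to vehicle.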
# [6] = NCI Yeast Anticancer Drug Screen. Data for the mlh1 rad18 strain (AID 175); settings: S. cerevisiae mlh1 rad18 strain growth inhibition; at 50.0 µM; active compounds read high
# In short: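 Yeast w/ defined DNA-repair lesions; compound exposure; growth vs vehicle controls → % inhibition.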
Structure (SMILES),growth inhibition [1],growth inhibition [2],growth inhibition [3],growth inhibition [4],growth inhibition [5],growth inhibition [6]
O=C(O)C(=O)C(Cl)Br (stereo unspecified),4.95%,-8.75%,-2.5%,-18%,2.35%,0.65%
O=C(O)C(CSC(c1ccccc1)c1ccccc1)N1C(=O)c2ccccc2C1=O (stereo unspecified),47.9%,36.4%,46.4%,43.3%,29.1%,44.7%
Cc1nn[n-]n1.N.N.N.N.N.[Cl-].[Co+3],4.25%,6.3%,22.1%,27.9%,9.6%,13.1%
CCCCCCCCCl,14.7%,-4.7%,7.75%,20.1%,8.4%,-8.5%
O.O=[Se](=O)(O)O.[NH-]C1CCCCC1[NH-].[Pt+2] (stereo unspecified),-16.1%,-16.9%,-16.1%,-21.5%,-36.1%,-55.5%
O=[N+]([O-])O.[NH-]C1CCCCC1[NH-].[NH-]C1CCCCC1[NH-].[OH-].[OH-].[Pt+4].[Pt+4] (stereo unspecified),49.8%,-4.8%,-29.3%,-5.45%,-41%,30.2%
COc1cc([N+](=O)[O-])ccc1[As](=O)(O)O,0%,-4.1%,8.95%,-63.5%,10.7%,-1.05%
COc1ccccc1CC(C)NC(C)Cc1ccccc1OC (stereo unspecified),2.25%,-3.4%,8.05%,-1.8%,-1.4%,7.6%
COC(=O)C1C(OC(=O)C(Cl)(c2ccccc2)c2ccccc2)CC2CCC1N2C (stereo unspecified),-5.25%,-6.35%,-19.6%,7.65%,-21.1%,-6.9%
O=C(O)c1cc(I)cc(I)c1I,-5.55%,-16.1%,-34.5%,-70.2%,1.25%,12.7%
O.O.O=Cc1ccccc1O.O=Cc1ccccc1O.[Ni],47.1%,52.4%,64.7%,17.1%,51.5%,76.9% (active)
CN1CN(c2ccccc2)C2(CCN(CCc3csc4ccccc34)CC2)C1=O,29.9%,12.2%,17.8%,16.9%,3.5%,19.4%
O=C1NC(=S)NC(=O)C1=CC1CC1,22.6%,13.8%,17.4%,19.6%,9.2%,29.6%
N#CC(c1ccccc1)c1ccccc1,-12.9%,9.35%,-4.55%,-17.6%,20.6%,31.3%
O=C(C1C(c2ccccc2)N1C1CCCCC1)C1C(c2ccccc2)N1C1CCCCC1 (stereo unspecified),6%,17.9%,10.6%,-5.1%,-10.5%,8.7%
O=C(CC(=O)C(F)(F)C(F)(F)C(F)(F)F)c1ccco1.[Fe],25.3%,24.7%,23.6%,13.6%,15.7%,17.9%
COc1ccc2c(c1O)[C@@]13C=C(O)C(=O)C=C1[C@@H](C2)N(C)CC3,40%,4.6%,11.6%,23.6%,-2.6%,-47.9%
C=CC[As](=O)(O)c1ccccc1Cl,96% (active),99.5% (active),99.5% (active),84.2% (active),98.3% (active),99% (active)
C=C[CH2][Sn]([CH2]C=C)([c]1ccccc1)[c]1ccccc1,47.6%,18.6%,28.8%,6.7%,-7.55%,16.4%
CCCCOP(=O)(OCCCC)OC(C)C(C)=O (stereo unspecified),-0.15%,2.75%,5.6%,0.45%,5.15%,-2.05%
CCOC(=O)C1(C#N)C(C#N)(C#N)C12CCCCC2 (stereo unspecified) (tested in a mixture with another compound),36.5%,10.1%,56%,4.9%,33.8%,23.2%
